High-throughput results from PubChem.
This is a sample that favours compounds with a hit; in the whole collection about 14% have one here.
HCV inhibitor = inhibitors of hepatitis C virus infection. Huh7.5.1 HCVcc-Cre infection, luciferase reporter, 44 h. Potency, µM (doses to about 41.8 µM), most hits filed as inhibitors. actives 3.4% (n = 340,000). AID 651820
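Compounds are dispensed onto cells plated 4 h earlier at 1,000 per well, with HCVcc-Cre virus (about 0.5 moi) added next. Following 44 h of culture, luminescent signal is measured for 15 sec after 15 min with substrate at room temperature.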
Pf growth 96h = P. falciparum growth inhibition at 96 hours; P. falciparum luciferase reporter growth, 96 h; Potency, µM (highest dose often 28.7 µM), most hits filed as inhibitors; actives 6.9% (n = 320,000); AID 504834
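Two parasite generations (96 h, 37 C, 5% CO2) of compound exposure in infected erythrocytes (0.05% parasitemia, 2% hematocrit). Luciferase-reporter P. falciparum; decreased luminescence indicates inhibited growth, aimed at apicoplast-acting delayed death.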
Pf growth 48h = P. falciparum growth inhibition at 48 hours (one generation) | P. falciparum luciferase growth in erythrocytes, 48 h | Potency, µM (titrated, usually from 28.7 µM), usual class: inhibitors | actives 5.9% (n = 310,000) | AID 504832
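Erythrocytes infected with P. falciparum carrying an integrated firefly luciferase reporter (2% hematocrit, 0.1% parasitemia final) were exposed to compounds in RPMI 1640 with 0.5% Albumax at 37 C, 5% CO2. Growth inhibition was scored as reduced luminescence.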
MARV entry inh = Marburg virus entry inhibition; actives 1.8% (n = 300,000); AID 540276; Potency, µM (series often up to 37.8 µM), usual class: inhibitors; Marburg virus pseudotyped entry inhibition, cell reporter; calls by dose curve; tested in HEK293 cells
Lassa entry inh = blocks Lassa virus binding to or entry into cells | Potency, µM (series often up to 37.9 µM), most hits filed as inhibitors | actives 1.2% (n = 300,000) | Lassa virus pseudotype entry inhibition, cell reporter; calls by dose curve; tested in HEK293 cells; note: nearly all actives have a fitted effect of over 50% in size
HCMV antiviral = human cytomegalovirus inhibition; HFF cells, HCMV-luciferase reporter, 72 h; stronger effect = lower value; actives 4.5% (n = 410,000); activity change, negative = inhibition, % at 57.5 µM; in the data active = activity change below about -60%; inconclusive = no clear call, values can overlap the other calls; inactive = above about -39%
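Luciferase read-out from HCMV-luciferase-infected HFFs (MOI 1 PFU/cell) 72 h post infection at 37C; compounds added after 16 h cell attachment; activity normalized between buffer-only basal and Salinomycin (10uM) inhibitor controls.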
Large screens that a line does not name were inactive. Unless noted, calls come from the whole dose curve; as a rule, active = well fitted inhibition curve with a large enough effect; inconclusive = small, poorly fitted or top-dose-only effect, or another doubt; inactive = no such curve, though single readings can be large or run the other way.

Oc1ccc(O)c(C=NNC(=S)NC2CC3CC2C2C=CCC32)c1 (stereo not drawn)	none (no result: HCV inhibitor, Pf growth 96h, Pf growth 48h, MARV entry inh, Lassa entry inh)
CCN(CC)c1ccc(S(=O)(=O)N2CCCCC2)cc1NC(=O)C1CSC2(C)CCC(=O)N12 (stereo not drawn)	Pf growth 96h inconclusive, Pf growth 48h 12µM (no result: MARV entry inh, Lassa entry inh)
O=S(=O)(Nc1ccc(-n2cnnn2)cc1)c1cccc(Cl)c1	Pf growth 48h inconclusive
O=C(/C=C1\OCc2ccccc21)OCc1ccccc1	none (no result: HCV inhibitor, Pf growth 96h, Pf growth 48h, MARV entry inh, Lassa entry inh)
CC(NC(=O)c1ccccc1NC(=O)CN1CCc2ccccc2C1)c1ccccc1 (stereo not drawn)	HCV inhibitor inconclusive, Pf growth 96h 13.1µM, Pf growth 48h inconclusive, MARV entry inh inconclusive, Lassa entry inh inconclusive
Cc1cc(C)c(C)c(S(=O)(=O)N2CCN(C(=O)C3CSC4(C)CCC(=O)N34)CC2)c1C (stereo not drawn)	HCV inhibitor inconclusive, Pf growth 96h inconclusive, Pf growth 48h 10µM (no result: HCMV antiviral)
CC(=O)N1CCc2c(sc3c2c(=O)n(CCc2ccccc2)c(=O)n3CC(=O)Nc2ccc(C)c(F)c2)C1	none (no result: HCV inhibitor, Pf growth 96h, Pf growth 48h, Lassa entry inh)
C=C1C[C@@H]2C[C@@H]2CN(S(=O)(=O)c2ccc(C)cc2)[C@@H]1c1ccco1	none (no result: HCV inhibitor, Pf growth 96h, Pf growth 48h, MARV entry inh, Lassa entry inh)
CC(=O)c1ccc(NC(=O)c2cn(-c3ccccc3)nc2-c2ccc(Br)cc2)cc1	none (no result: HCV inhibitor, Pf growth 96h, Pf growth 48h, MARV entry inh)
CC12CCC(=O)N1C(C(=O)Nc1ccccc1N1CCOCC1)CS2 (stereo not drawn)	MARV entry inh inconclusive
CC(C)[C@H]1CN=C2N(C[C@H](C)NC(=O)CCC3CCCCC3)[C@H](Cc3ccc(O)cc3)CN21	Pf growth 96h 4.1µM, Pf growth 48h 12µM (no result: MARV entry inh, Lassa entry inh)
Ic1ccccc1CN[C@@H]1C2CCN(CC2)[C@@H]1C(c1ccccc1)c1ccccc1	HCV inhibitor inconclusive, Pf growth 96h 2.9µM, Pf growth 48h 2.6µM, HCMV antiviral -99 (no result: MARV entry inh, Lassa entry inh)
CCN(C(=S)Nc1cccc2ccccc12)c1ccccc1	none (no result: HCV inhibitor, Pf growth 96h, Pf growth 48h, MARV entry inh, Lassa entry inh)
COc1cc2c(cc1OC)C(COc1ccccc1OC)N(C(C)=O)CC2 (stereo not drawn)	none (no result: MARV entry inh, Lassa entry inh)
Cn1c(=O)c2c(nc(SCC(=O)c3cccs3)n2Cc2ccc(F)cc2)n(C)c1=O	HCV inhibitor 5.01µM, Pf growth 96h inconclusive, Lassa entry inh inconclusive
CCc1ccc(NC(=O)CSc2c(C)cnc3c2c(=O)n(C)c(=O)n3C)cc1	none (no result: HCV inhibitor, Pf growth 96h, Pf growth 48h, MARV entry inh)
O=C1N(Cc2cccc(Cl)c2)C[C@@H]2C[C@@H](c3cccc4ncccc34)N3CCC[C@@]123	HCV inhibitor 11µM, Pf growth 48h 1.7µM, MARV entry inh inconclusive, Lassa entry inh inconclusive
COc1ccc(Cl)cc1C(=O)Nc1ccccc1N1CCCCC1	HCV inhibitor 11.2µM, Pf growth 96h inconclusive (no result: MARV entry inh, Lassa entry inh)
COc1ccc(NC(=O)Nc2cccc([N+](=O)[O-])c2)cc1Cl	HCV inhibitor inconclusive, Pf growth 48h 6.6µM, MARV entry inh inconclusive, HCMV antiviral -100
CN(CC(=O)N1CCCCC1)S(=O)(=O)c1cccc2nsnc12	Pf growth 96h inconclusive, Pf growth 48h inconclusive (no result: MARV entry inh, Lassa entry inh)
Cn1c(N)c(C(=O)COC(=O)Cc2ccccc2)c(=O)n(C)c1=O	Lassa entry inh inconclusive (no result: Pf growth 96h, Pf growth 48h)
CC(C)C[C@@H]1COc2cccc(N3CCC[C@H]3CO)c2S(=O)(=O)N1	none (no result: HCV inhibitor, Pf growth 96h, Pf growth 48h, MARV entry inh, Lassa entry inh)
CCOc1ccccc1NC(=O)CN1C(=O)C2(SCC(=O)N2c2ccc(C)cc2)c2ccccc21 (stereo not drawn)	none (no result: HCV inhibitor, Pf growth 96h, Pf growth 48h, MARV entry inh)
Cn1nc(-c2ccccc2)c(C(O)c2ccccc2C(F)(F)F)c1Cl (stereo not drawn)	Pf growth 96h inconclusive, Pf growth 48h inconclusive
C[C@@H]1CN([C@H](C)CO)C(=O)CCCn2nncc2CO[C@H]1CN(C)S(=O)(=O)c1ccc(Oc2ccccc2)nc1	none (no result: HCV inhibitor, Pf growth 96h, Pf growth 48h, MARV entry inh, Lassa entry inh)
S=C(N/N=C/c1ccc2c(c1)OCO2)NC1CC2CCC1C2 (stereo not drawn)	HCV inhibitor inconclusive, Pf growth 96h 2.6µM, Pf growth 48h 2.1µM, MARV entry inh inconclusive, Lassa entry inh inconclusive
Cc1ccccc1C(=O)Nc1ccccc1C(=O)OCc1cc(=O)n2ccsc2n1	none (no result: HCV inhibitor, Pf growth 96h, Pf growth 48h, MARV entry inh)
CC1=C(C(=O)OC2CCCCC2)C(c2ccccc2)NC(=O)N1 (stereo not drawn)	HCV inhibitor 10µM, Pf growth 96h 9.3µM, MARV entry inh inconclusive, Lassa entry inh inconclusive
C[C@@H]1CC=C[C@H]2[C@H]1C(=O)N(Cc1ccccc1)[C@H]2c1ccc(-c2ccc(F)cc2)cc1F	Pf growth 96h inconclusive, Pf growth 48h inconclusive (no result: MARV entry inh, Lassa entry inh)
